# A selection: hits, their analogues and other compounds. The true share with any hit is near 19%.
# TDP1 cell CPT: DT40-hTDP1 cell growth loss with CPT; Potency, µM (titrated, usually from 46.2 µM), for the others: at the highest dose activity change, negative = growth inhibition, most hits filed as inhibitors; hit rate 12% among 420,000; chicken DT40 Tdp1-/-;hTDP1 cells + 20 nM CPT, ATP luminescence, 48 h; further: nearly all actives have a fitted effect of over 55% in size
#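 Cell growth measured by CellTiter-Glo luminescence after a minimum 48 h, 37 C compound exposure with 20 nM CPT in Tdp1-knockout DT40 cells stably expressing hTDP1, seeded 400/well; qHTS titration format.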
# HT1080-NT tox: kills 2HG-producing HT-1080-NT fibrosarcoma cells. HT-1080-NT fibrosarcoma viability, CellTiter-Glo ATP luminescence, 48 h. Potency, µM (titrated, usually from 46.1 µM), for inactives: at the top dose activity, negative = less viability, actives largely listed as cytotoxic. hit rate 1.6% among 360,000. AID 686970;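 further: NT is the 2HG producing partner of a matched IDH1 knockdown line; 0% = DMSO-treated cells and -100% = media-only wells without cells; nearly all actives have a fitted effect of over 55% in size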
#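 Compounds were tested in concentration-response format on HT-1080-NT cells for 48 hours at 37 degrees C. Cell viability came from CellTiter-Glo luminescence; curves were classified by r2, response magnitude and activity.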
# KB-3-1 cytotox: kills parental KB-3-1 adenocarcinoma cells. KB-3-1 viability, CellTiter-Glo ATP luminescence, 72 h. Potency, µM (top dose mostly 46.1 µM), usual class: cytotoxic. hit rate 1.4% among 400,000. AID 1347075; further: nearly all actives have a fitted effect of over 60% in size
#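 Viability of parental KB-3-1 cells, measured by CellTiter-Glo luminescence, followed a 72 h incubation at 37 °C with pinned compounds in phenol-red-free DMEM containing 10% FBS.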
# HT1080 IDH1KD tx: HT-1080 IDH1 knockdown cell toxicity (counter line); hit rate 2% among 360,000; HT-1080 IDH1 knockdown viability, ATP luminescence, 48 h; Potency, µM (highest dose often 46.1 µM), for inactives: at the highest dose activity, negative = toxicity, hits mostly cytotoxic;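 further: 0% = DMSO wells and -100% = cell-free medium wells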
#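 HT-1080-IDH1KD cells (IDH1 knocked down), 750/well in RPMI with 5% FBS, treated with compound 48 h at 37 degrees C. Viability by CellTiter-Glo luminescence, normalised to DMSO and no-cell wells; concentration-response curves classed.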
# DT40 TDP1 no CPT: qHTS for Inhibitors of human tyrosyl-DNA phosphodiesterase 1 (TDP1): qHTS in cells in absence of CPT; Potency, µM (series often up to 46.2 µM), without a hit: at the top dose activity change, negative = growth inhibition, usual class: inhibitors; hit rate 15% among 420,000; DT40 Tdp1-/- hTDP1 cells, no CPT, ATP luminescence, 48 h; further: nearly all actives have a fitted effect of over 55% in size
#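 Stably hTDP1-transfected Tdp1-null chicken DT40 cells were treated with library compounds minus camptothecin and grown for at least 48 hr at 37 °C, after which cellular ATP was quantified by luminescence.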
# KB-V1 MDR tox: KB-V1 MDR subline cytotoxicity; KB-V1 MDR cells viability, CellTiter-Glo, 72 h; hit rate 3.4% among 400,000; Potency, µM (titrated, usually from 46.1 µM), usual class: cytotoxic; further: nearly all actives have a fitted effect of over 60% in size
#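 Readout: CellTiter-Glo luminescence, 10 min after addition. Cells: KB-V1 MDR subline, 72 h at 37 degrees C with compound. Analysis: corrected, normalized data fitted to concentration-effect curves.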
# Active calls of the source: *; i = inactive; u = inconclusive; x = not tested or not shown; ! = not confirmed by another sample; [ ] = dose if it differs, or a comment. The call rests on the fitted dose curve; in most records, active means well fitted curve in the direction sought with a large enough effect; inconclusive means small, poorly fitted or top-dose-only effect, or another doubt; inactive means no such curve, though single readings can be large; an effect the other way counts as inactive or inconclusive. Unless noted, on the % scale 0 is the no-effect control and ±100 the full control effect; potency means the concentration at half of the fitted maximal effect.
SMILES,TDP1 cell CPT,HT1080-NT tox,KB-3-1 cytotox,HT1080 IDH1KD tx,DT40 TDP1 no CPT,KB-V1 MDR tox
Cc1oc(-c2ccc(F)cc2F)nc1CN1C[C@@H]2C[C@@H](C1)c1cccc(=O)n1C2,20%,1%,i,4%,-23%,u
OC[C@@H]1CCCN2CCCC[C@@H]12,4%,x,x,x,-7%,x
CN(C)[C@@H]1C(=O)C(C(N)=O)=C(O)[C@@]2(O)C(=O)C3=C(O)c4c(O)cccc4[C@@](C)(O)[C@H]3[C@H](O)[C@@H]12,7.3µM*!,29%,i,1%,5.8µM*!,i
Cc1ccccc1NC(=NCCCN1CC1)Nc1ccccc1C,2.1µM*,-13%,u,u,5.2µM*,i
O=C(Nc1sc2c(c1C(=O)Nc1ccc(Cl)cc1)CCCC2)c1cccs1,5.8µM*,x,i,x,3.7µM*,i
O=C(Nc1ccc(C(=O)O)cc1)Oc1ccc(N(CCCl)CCCl)cc1,0.41µM*,-3%,i,-18%,0.73µM*,i
CN1C[C@H](CO)C=C2c3cccc4[nH]cc(c34)C[C@H]21,3.7µM*,-3%,i,-4%,u,i
O=C(CCN1CCN(CCO)CC1)N1c2ccccc2Sc2ccc(C(F)(F)F)cc21,u,-8%,i,-27%,23µM*,i
CC12CN3CCN(C1)CC(C)(C3)C2=NO,0%,-3%,i,-3%,8%,i
CN(Cc1ccccc1)C(=O)Cn1c(=O)oc2cc(S(=O)(=O)NCc3ccccc3)ccc21,15µM*,-15%,i,-14%,21µM*,i
COc1ccc(CN2Cc3cnnn3-c3ccccc3C2C)cc1 (stereo unspecified),u,-24%,13µM*,u,16µM*,u
O=C(NCC(c1cccs1)N1CCOCC1)c1cc([N+](=O)[O-])cc([N+](=O)[O-])c1 (stereo unspecified),-29%,0%,i,-4%,u,23µM*
O=C(c1ccc(CNS(=O)(=O)c2ccc(Br)cc2)cc1)N1CCC2(CC1)OCCO2,u,0%,i,-1%,9.2µM*,i
O=c1c([N+](=O)[O-])cn(O)cc1[N+](=O)[O-],-17%,5%,i,18%,1%,i
COC(=O)C12CCc3cc(OC)ccc3C1=CC(=O)C2 (stereo unspecified),11%,-3%,i,0%,u,i
CCCCCCC[n+]1ccc(-c2cc[n+](CCCCCCC)cc2)cc1,0.65µM*,u,u,u,0.65µM*,i
CCCCn1c(NS(=O)(=O)c2ccc(C)cc2)c(C(=O)OCC)c2nc3ccccc3nc21,u,-2%,i,-4%,u,u
CCOc1ccc(-c2cc(C)[n+](CCO)c(-c3ccc(OCC)cc3)c2)cc1,1.5µM*,u,i,u,0.65µM*,i
Clc1ccc(-c2csc3ncnc(Sc4nnnn4C4CC4)c23)cc1,5µM*,x,u,x,3.2µM*,u
Cc1c(N=Nc2c(O)[nH]c(=S)[nH]c2=O)c(=O)n(-c2ccccc2)n1C,1%,u,i,-8%,8%,i
O=C(O)c1cc[c]([Hg][Cl])cc1,0.65µM*,16µM*,i,18µM*,0.92µM*,i
COC(=O)C1=C(c2ccc(OCc3ccccc3)cc2)C[C@@H]2CC[C@H]1N2C(=O)NCCc1ccc(F)cc1,21µM*,-20%,u,u,u,16µM*
Cc1ccc(S(=O)(=O)N(C)C[C@@H]2Oc3ncc(Br)cc3C(=O)N([C@H](C)CO)C[C@H]2C)cc1,u,2%,i,-3%,9.2µM*,i

# High-throughput results as filed in PubChem.
